From PubChem BioAssay AID2685 (National Center for Advancing Translational Sciences (NCATS), 2010) come the findings set out here.

Out of some 320,000 compounds screened, about 2,100 (0.66%) were called active. Inconclusive results (about 53%) are left out. Calls come from the whole dose curve; as a rule, active = well fitted inhibition curve with a large enough effect in the signal ratio, with a control signal flat (not every such curve was filed as active); inconclusive = small, poorly fitted or top-dose-only effect, or effect the other way, or a change in a side signal; inactive = flat fitted curve, though single readings scatter; the % refers to the signal ratio. The sample as a whole holds a higher share of actives than the screen did.
Potency is the fitted concentration of half-maximal effect.

The nature of this assay: qHTS Assay for Lipid Storage Modulators in Drosophila S3 Cells.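 For cell number change: cells counted by Cell Tracker Red CMTPX staining in the red channel.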 As to conditions: BODIPY lipid droplet fluorescence, 18-24 h, cells fed with added oleic acid; cell number change: measured here: cell count max response; series mostly up to 46.1 µM. The procedure, abridged: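 Drosophila S3 cells got compounds at several concentrations plus oleic acid (400 uM solution). Laser-scanning cytometry with 488 nm excitation read lipid droplets at 500-530 nm and cells at 575-640 nm. Percent activity was relative to 20 uM Triacsin C.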
For orientation: qHTS replaces the single test concentration by a dilution series.
As to `Cc1nn(Cc2ccccc2Cl)c(C)c1NC(=O)CCCn1nc(C)c([N+](=O)[O-])c1C`, the Potency result is “inactive” and the cell number change amounted to -4.35%. Taken in the same sequence, the figures for `Cc1ccnc(NC(=O)c2ccc([N+](=O)[O-])s2)c1` were 11.2 µM (active) and -22%. Taken in the same sequence, the figures for `CCOc1ccc(CCNC(=O)c2ccccc2OCc2c(C)noc2C)cc1OCC` were “inactive” and 4.08%. The like results for `Cc1ccc(S(=O)(=O)N2CCCN(S(=O)(=O)c3ccc(C)cc3)CC2)cc1` were, in that order, “inactive” and -15.5%. For the molecule `CCn1c(NCc2ccco2)nc2c1c(=O)n(C)c(=O)n2C`, the Potency entry was “inactive” and the cell number change was -2.38%. Taken in the same sequence, the figures for `COCCCn1c(=N)c(C(=O)NCC2CCCO2)cc2c(=O)n3cccc(C)c3nc21` (stereo unspecified) were “inactive” and -13.4%. For `COc1cc(NS(=O)(=O)c2ccc(NC(=S)NC(=O)c3ccco3)cc2)nc(OC)n1`, the Potency entry was “inactive” and the cell number change came to -18.5%. As to `CCOC(=O)N1CCN(S(=O)(=O)c2ccc(C)c(C)c2)CC1`, the Potency entry is “inactive”. For the molecule `O=C(COc1cc2oc(=O)c3c(c2cc1Cl)CCCC3)N1C[C@H]2C[C@@H](C1)c1cccc(=O)n1C2`, the Potency is 1.46 µM (active) and the cell number change was 3.88%.

`Cc1csc(NC(=O)CSc2[nH]c(=O)ncc2C)n1`: the Potency entry is “inactive”. As for `CSc1nnc(N2C(=O)C(O)=C(C(=O)c3ccco3)C2c2ccc(F)cc2)s1` (stereo unspecified), the Potency entry is “inactive” and the cell number change was -4.48%. On to `COc1ccc(NC(=O)C2C3C=CC4(O3)C2C(=O)N(CCN2CCCCC2)C4C(=O)NC2CCCC(C)C2C)cc1` (stereo unspecified), for which the Potency was 0.92 µM (active) and the cell number change is 27%.

With `CC1CN(C(=O)c2cc3c(=O)n4ccccc4nc3n2C)CC(C)O1` (stereo unspecified), the Potency entry was “inactive” and the cell number change was 15.1%.

As for `Cc1ccc(S(=O)(=O)NC(CC(=O)O)c2ccc(F)cc2)cc1` (stereo unspecified), the Potency entry was “inactive” and the cell number change was determined as 2.4%. Taken in the same sequence, the figures for `COc1ccc(Br)cc1C(=O)NC(=S)Nc1ccc2[nH]c(=O)[nH]c2c1` were “inactive” and -29.5%. For `Cc1c(CCOC(=O)CC23CC4CC(CC(C)(C4)C2)C3)sc[n+]1CC(=O)c1ccccc1`, the Potency result is “inactive” and the cell number change amounted to -7.33%. Turning to `Cn1c(=O)[nH]c(=O)c2c1nc(SCCN1CCCCC1)n2Cc1ccccc1`, the Potency result is “inactive”.

Turning to `CCc1ccc(S(=O)(=O)/N=C2\C=C(Nc3ccc(O)cc3)C(=O)c3ccccc32)cc1`, the Potency result was “inactive” and the cell number change is 15.8%. Taken in the same sequence, the figures for `C/C(N)=C(/C#N)C(=O)COC(=O)c1ccc(NC(N)=O)cc1` were “inactive” and 13.4%. Consider `N=c1oc2ccc(Br)cc2cc1C(=O)NC1CCCCCC1`, for which the Potency result was “inactive” and the cell number change came to -5.41%. Consider `Cc1occc1C(=O)N1CCN(c2ccc(Cl)c(Cl)c2)CC1`, for which the Potency entry is “inactive”. As to `CCOc1cc(-c2sc(Nc3ccccc3)n[n+]2-c2ccc(F)cc2)ccc1OC`, the Potency result was “inactive” and the cell number change was determined as 8.68%. Taken in the same sequence, the figures for `CCC1CCCCN1C(=O)c1sc2nc(C)nc(N(CC)CC)c2c1C` (stereo unspecified) were “inactive” and 9.48%. Taken in the same sequence, the figures for `CS(=O)(=O)N(Cc1ccccc1)c1ccc(C(=O)N2CCc3ccccc3C2)cc1` were “inactive” and 13.2%. On to `Cc1cc2[nH]c(=O)c(=O)[nH]c2cc1S(=O)(=O)Nc1cccc(C)c1C`, for which the Potency result is “inactive” and the cell number change was -1.15%. `Cc1ccc(C(=O)c2c(NC(=O)CSc3nnc(N)s3)sc3c2CCCC3)cc1`: the Potency was 18.4 µM (active) and the cell number change is -2.02%.

As to `O=C(NCC1OCCCN1S(=O)(=O)c1cc(F)ccc1F)C(=O)NC1CCCCCC1` (stereo unspecified), the Potency was 4.61 µM (active) and the cell number change is 3.2%. The like results for `O=C(c1ccco1)N1N=C(c2ccc3nccnc3c2)CC1c1ccccc1` (stereo unspecified) were, in that order, “inactive” and 13.8%.

In the case of `CCOC(=O)CNC(=O)CSc1ncnc2c1cnn2-c1ccc(C)cc1`, the Potency result is “inactive” and the cell number change is -17%. Take `CCOc1ccc(S(=O)(=O)Oc2ccc3ccccc3c2)cc1`: the Potency entry was “inactive” and the cell number change is -10%. The like results for `COCCNC(=O)CN1CCC(NC(=O)c2ccco2)CC1` were, in that order, “inactive” and -1.29%.

In the case of `CC(C)c1ccc(NC(=O)C(c2ccccc2)N2CCN(C(=O)c3ccco3)CC2)cc1` (stereo unspecified), the Potency was 20.6 µM (active) and the cell number change is -35.1%. The like results for `CCOc1ccc(C(C)=O)cc1CN1C(=O)NC2(CCCCCC2)C1=O` were, in that order, 0.13 µM (active) and 3.15%. Taken in the same sequence, the figures for `O=C(O)c1c(-n2cccc2)sc2c1CCCC2` were “inactive” and 1.31%.

Turning to `COc1cccc(C2/C(=C(/O)c3ccc4c(c3)OCO4)C(=O)C(=O)N2CCN2CCOCC2)c1` (stereo unspecified), the Potency entry is “inactive” and the cell number change is 25.8%. On to `CCc1nc(NC(=O)c2sc(C)nc2C)sc1C(=O)OC`, for which the Potency entry is “inactive” and the cell number change was -8.97%.

As for `O=C(N/C(=C\c1ccccc1)C(=O)N1CCOCC1)c1ccco1`, the Potency entry is “inactive” and the cell number change is 1.67%. For `CCCn1c(C)cc(C(=O)COc2ccc(S(=O)(=O)N(CC)CC)cc2[N+](=O)[O-])c1C`, the Potency is 25.9 µM (active) and the cell number change stood at -12.5%. In the case of `O=C(/C=C/c1ccc([N+](=O)[O-])cc1)c1ccco1`, the Potency result was “inactive” and the cell number change is -5.18%. For the molecule `CN1CCC(N(C)C(=O)c2ccc(Cl)c(S(=O)(=O)N3CCCCC3)c2)CC1`, the Potency was 14.6 µM (active) and the cell number change is -2.26%. As for `Fc1cccc(NC(=S)NC2CCCCCCC2)c1`, the Potency result was “inactive” and the cell number change is -22.8%. The like results for `CCn1cc(C(=O)N(C)CC(OC)OC)c(=O)c2cc(S(=O)(=O)N3CCOCC3)ccc21` were, in that order, “inactive” and 3.42%. As to `COc1ccc(S(=O)(=O)Nc2ccc(NC(C)=O)cc2)cc1`, the Potency entry was “inactive” and the cell number change was 29.3%.

For `COc1cc(/C=N/NS(=O)(=O)c2ccccc2)ccc1OS(=O)(=O)c1ccc(C)cc1`, the Potency result is “inactive” and the cell number change is 20.6%. With `NC(=O)CSc1nccn1Cc1ccccc1`, the Potency result was “inactive” and the cell number change is -3.05%. `Cc1cc(C(=O)CSc2nn3c(=O)c(C(C)(C)C)nnc3s2)c(C)n1C1CC1`: the Potency result was “inactive”. For the molecule `Cc1c(C(=O)NCCSCc2ccccc2)cccc1[N+](=O)[O-]`, the Potency entry is “inactive” and the cell number change was -1.45%. In the case of `Cc1ccc(C2=NNC(C(O)C(O)C(O)C(C)O)S2)cc1` (stereo unspecified), the Potency result was “inactive”.

On to `Cc1ccc(S(=O)(=O)NC2=NCCCCC2)cc1`, for which the Potency result was “inactive” and the cell number change was determined as -2.65%. The like results for `CCCCOC(=O)c1ccc(Nc2ncnc3nc[nH]c23)cc1` were, in that order, “inactive” and 2.99%. Taken in the same sequence, the figures for `Cc1nnnn1/C(=C\c1ccccc1)C(=O)OCC(=O)N1CC2(C)CC1CC(C)(C)C2` (stereo unspecified) were 1.84 µM (active) and -4.4%. For the molecule `Cc1ccc(-n2nc3c(=O)n(C(C)C(=O)NCCCc4ccccc4)nc(C)c3c2C)cc1` (stereo unspecified), the Potency result was “inactive” and the cell number change was -8.4%. In the case of `Cc1cc(NC(=O)CSc2ncnc3sc(C)c(C)c23)no1`, the Potency entry was “inactive”.

With `O=C(Nc1ccc(N2CCOCC2)cc1)c1cccnc1`, the Potency result was “inactive” and the cell number change is 3.28%. Taken in the same sequence, the figures for `C/C(=N\NC(=O)c1c(C)nc2ccccn12)c1ccco1` were “inactive” and -20.6%. As to `CCOc1ccc(OCC(=O)Nc2ccc(S(=O)(=O)Nc3cc(C)nc(C)n3)cc2)cc1`, the Potency result was “inactive” and the cell number change was -4.96%. Taken in the same sequence, the figures for `COc1cc(NS(=O)(=O)c2ccc(N/C=C\C(=O)c3ccc(F)cc3)cc2)nc(OC)n1` were “inactive” and 2.61%. With `CC(=O)N/C(=C\c1ccccc1)C(=O)OCC(=O)N(C)C1CCCCC1`, the Potency entry is “inactive” and the cell number change was 11.6%. For the molecule `CCC(=O)Nc1ccc(S(=O)(=O)Nc2c(NC)c3ccccc3oc2=O)cc1`, the Potency is 18.4 µM (active) and the cell number change was 8.07%.
